# Compound activity: PubChem, National Center for Advancing Translational Sciences (NCATS)
# Most compounds without a hit are left out; they make up all but 1.2% or so of the library.
# GCN5L2 inh: GCN5L2 (KAT2A) acetyltransferase inhibition | GCN5L2 HAT assay, ThioGlo1 CoA-SH fluorescence | Potency, µM (titrated, usually from 58.9 µM), inactives show at the top dose activity change, negative = inhibition, most hits filed as inhibitors | hit rate 0.21% among 390,000 | AID 504327
#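 Compounds, pin-transferred from DMSO stocks, meet 20nM GCN5L2 for 15 min before the reaction begins with H3(1-25) peptide (75uM) and acetyl-CoA (70uM). Thiol-reactive ThioGlo1 reports CoA release over 20 min at room temperature.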
# VDR inh: blocks the human vitamin D receptor; VDR-SRC2-3 peptide fluorescence polarization, 2 h; Potency, µM, for the others: max response, negative = inhibition, hits mostly inhibitors; AID 504847; hit rate 0.93% among 400,000; P11473
# Target sequence (P11473 whole entry, looked up): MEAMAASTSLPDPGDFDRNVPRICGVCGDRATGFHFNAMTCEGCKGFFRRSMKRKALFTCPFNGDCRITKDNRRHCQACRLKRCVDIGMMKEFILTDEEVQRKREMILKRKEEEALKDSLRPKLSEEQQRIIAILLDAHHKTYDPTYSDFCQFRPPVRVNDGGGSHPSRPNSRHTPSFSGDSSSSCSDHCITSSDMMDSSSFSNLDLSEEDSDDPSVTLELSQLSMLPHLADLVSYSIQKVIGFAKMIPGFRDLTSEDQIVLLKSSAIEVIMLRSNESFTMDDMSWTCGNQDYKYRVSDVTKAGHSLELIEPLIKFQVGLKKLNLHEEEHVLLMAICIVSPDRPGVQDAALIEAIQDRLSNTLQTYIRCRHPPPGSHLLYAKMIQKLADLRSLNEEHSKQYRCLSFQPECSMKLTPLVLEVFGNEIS
#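 Compounds are added to VDR with labelled SRC2-3 coactivator peptide and held 2 h at room temperature. Inhibition of the VDR–peptide interaction is then read as a change in fluorescence polarization.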
# TR SRC2 fluor cs: Texas Red fluorescence interference in TRb-SRC2 counter-screen. TRb/SRC2 Texas Red total fluorescence interference. Potency, µM (doses to about 106 µM), for the others: at the top dose fluorescence change, negative = quenching. hit rate 0.29% among 280,000. AID 1479; active means well fitted curve in either direction with a large enough effect; inconclusive means small, poorly fitted or top-dose-only effect
#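 Human TRβ ligand-binding domain (0.6 uM) and Texas Red SRC2 peptide (20 nM) in Tris buffer with 1 uM T3 and 5% DMSO were incubated with pinned compound for 5 hr at ambient temperature. Total fluorescence was computed as S + 2P (555/632 nm).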
# TRb-SRC2 inh: inhibitors of human thyroid hormone receptor beta-SRC2 interaction. Potency, µM (doses to about 106 µM), for the others: at the highest dose activity change, negative = inhibition, usual class: inhibitors. TRbeta-SRC2 peptide binding, fluorescence polarization; receptor liganded with 1 µM T3. hit rate 0.065% among 280,000. P10828. AID 1469;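 further: plate controls were bound peptide for no effect and peptide without receptor for full effect; nearly all actives have a fitted effect of over 50% in size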
#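 A fluorescence polarization screen tested compounds at multiple concentrations against complex formation between 0.6 uM TRb ligand-binding domain and 20 nM Texas Red SRC2 peptide, with 1 uM T3 present; readout after 5 hr.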
# GoLoco inh red: RGS12 GoLoco-Gai1 interaction inhibition. Potency, µM (doses to about 61.6 µM), inactives show at the highest dose activity, negative = inhibition, most hits filed as inhibitors. AID 880. hit rate 0.44% among 230,000. Gai1:RGS12 GoLoco peptide FP, rhodamine, 10 min; active means well fitted inhibition curve with a large enough effect, not every such curve was filed as active; inactive means no such curve, though single readings can be large or run the other way; further: nearly all actives have a fitted effect of over 30% in size
# The depositor's hits bear a star; ? = inconclusive; · = no result given; ! = repeats disagree; [ ] = dose if it differs, or a comment. Unless noted, the call rests on the fitted dose curve; in most records, active means well fitted curve in the direction sought with a large enough effect; inconclusive means small, poorly fitted or top-dose-only effect, or another doubt; inactive means no such curve, though single readings can be large; an effect the other way counts as inactive or inconclusive. Unless noted, on the % scale 0 is the no-effect control and ±100 the full control effect; potency means the concentration at half of the fitted maximal effect.
SMILES,GCN5L2 inh,VDR inh,TR SRC2 fluor cs,TRb-SRC2 inh,GoLoco inh red
COc1ccc(C(=O)Nc2ccc(Cl)c(S(=O)(=O)Nc3ccccc3OC)c2)cc1,-8.8%,-11.6%,9.6%,2.9%,6.4%
COc1cc(/C=C2/C(=O)N(c3ccccc3)N=C2C)ccc1OS(=O)(=O)c1ccccc1,0.2%,·,-2.7%,-5.3%,11.6%
O=c1cc(-c2ccccc2)oc2cc(O)c(O)c(O)c12,-3.8%,-14.0%,44.7µM*![quencher],?,-3.8%
Clc1nssc1=Nc1ccccc1,3.98µM*,44.7µM*,0.7%,-3.3%,-25.3%
COc1cc(/C=N/N=C2/SCC(=O)N2c2ccc(O)cc2)ccc1O,-3.0%,17.8µM*,-2.7%,6.6%,1.9%
CC(=O)c1ccc2c(c1)C1C=CCC1C(C(=O)O)N2 (configuration not stated),?,-16.0%,2.2%,-0.8%,-32.0%
C=CCc1ccccc1OCC(O)CN1CCN(c2ccccc2)CC1 (configuration not stated),-20.3%,-5.1%,1.58µM*[quencher],?,·
CCOc1ccc(N)c(SSc2cc(OCC)ccc2N)c1,-11.5%,10µM*,·,·,·
CCOc1ccccc1-c1nnc2n1N=C(c1ccc(OC)c(OC)c1)CS2,·,·,-7.2%,-8.3%,·
COC(=O)c1sccc1NC(=O)c1ccc2c(c1)OCO2,-3.4%,0.8%,2.9%,7.4%,-4.5%
Cc1c(C(=O)Nc2ccc(-c3nc4cc(Cl)ccc4o3)cc2)oc2ccccc12,21.3%,0.5%,112µM*[quencher],-10.4%,·
CCCCCCCCCCOc1cc(OCCCCCCCCCC)cc(N(CC(=O)O)CC(=O)O)c1,?,50.1µM*,-7.4%,-9.1%,·
COc1ccccc1C1=Nn2c(nnc2-c2cccc(OC)c2OC)SC1,·,·,-0.1%,-5.3%,·
Cc1cc(C)c2c(CC(=O)N(Cc3ccc(N(C)C)cc3)Cc3ccco3)coc2c1,-12.9%,6.7%,?,-7.9%,·
NC(=O)CN1C(=O)C2(SCC(=O)N2c2cccc(F)c2)c2ccccc21 (configuration not stated),15.0%,-1.3%,-2.8%,0.2%,·
CCN(CC)c1ccc(C(=O)O)cc1,-0.1%,-16.5%,-2.2%,-6.4%,-8.4%
Nc1ncnc2c1ncn2[C@H]1O[C@@H](C(=O)OCCO)[C@@H](O)[C@H]1O,·,·,·,·,3.5%[14.2 µM]
O=c1c2ccccc2nnn1Cc1ccc(F)cc1,0.2%,-12.3%,-3.3%,1.7%,3.3%
C=C1CCN(C(CC(C)C)C(=O)NN2CCOCC2)S(=O)(=O)c2ccccc21 (configuration not stated),·,-16.5%,-2.0%,7.1%,·
CCn1c(/C=C/Nc2ccccc2)[n+](CC)c2cc(Cl)c(Cl)cc21,-2.6%,-7.3%,-2.3%,-4.0%,1.58µM*
O=[N+]([O-])c1c(NCCO)cc(N2CCCCCC2)c2nonc12,-6.0%,1.3%,·,·,·
CCc1cc(SC#N)cc(C)c1NC(=O)CCl,-3.7%,79.4µM*,-1.4%,6.3%,2.0%
Cc1ccc(N(CC(=O)NC2CCCCC2)C(=O)c2ccc(C)s2)cc1,3.98µM*,-7.5%,-1.1%,-5.0%,4.0%
CN(CC(=O)O)Cc1c[nH]c2ccccc12,·,·,·,·,4.4%[14.2 µM]
CC(=O)N1CCN(c2ccc(NCc3ccc(Br)o3)cc2)CC1,-2.6%,?,·,·,·
SMILES,GCN5L2 inh,VDR inh,TR SRC2 fluor cs,TRb-SRC2 inh,GoLoco inh red
Cc1ccc2oc(-c3cc(NC(=O)c4oc5ccccc5c4C)ccc3Cl)nc2c1,-3.6%,-18.8%,8.2%,-8.8%,·
CCCCCCOc1ccc(C(=N)N(CCCC)CCCC)c2ccccc12,-7.4%,?,·,·,·
CC(C)C[C@@H](/C=C/S(C)(=O)=O)NC(=O)[C@H](CC(C)C)NC(=O)[C@H](CC(C)C)NC(=O)OCc1ccccc1,6.8%,5.0%,-0.3%,-6.4%,4.0%
Oc1ccc(Cc2cc(Cl)cc(Cl)c2O)cc1Cl,·,·,·,·,3.0%[14.2 µM]
CSc1nc(N)nc(SCC(=O)Nc2cccc(F)c2)c1C#N,-0.2%,-10.1%,1.26µM*[quencher],?,15.7%
COc1cccc(-c2nc3c(C#N)c[nH]n3c2NC2CCCCC2)c1,-10.5%,8.1%,-0.2%,-1.9%,·
CC(C)(C)c1ccc(OCC2CO2)cc1 (configuration not stated),·,·,-0.1%,-9.7%,4.3%
CCOC(=O)c1c(NC(=O)c2ccccc2C)sc2c1CCCC2,-21.3%,79.4µM*,3.1%,-3.4%,·
COc1ccc(C(=O)CCC(=O)Nc2cc(C)ccc2C)cc1,2.0%,8.3%,0.5%,-2.1%,·
COC(=O)c1ccc(=O)c2nc3/c(=C/O)c(O)cc(=O)c3[nH]c12,?,-11.1%,25.1µM*[quencher],?,2.5%
CCOC(=O)N1CCN(/[N+]([O-])=N/Oc2ccc([N+](=O)[O-])cc2[N+](=O)[O-])CC1,-13.6%,44.7µM*,-7.3%,-2.3%,·
Cc1cc(NC(=O)CSc2cc(Cl)ccc2Cl)n(-c2ccccc2)n1,18.9%,1.5%,31.6µM*[quencher],-23.5%[53 µM],-24.1%
CCC(C(=O)O)c1ccccc1 (configuration not stated),3.2%,7.0%,-0.2%,-2.3%,28.2µM*
CCOC(=O)c1c(NC(=O)c2cc(-c3cccc(OC)c3)on2)sc2c1CCCC2,-21.3%,79.4µM*,4.9%,-0.5%,·
CN1CCN(c2oc(-c3ccc(OCc4ccc(Cl)cc4)cc3)nc2C#N)CC1,·,3.2%,·,·,·
CC(=O)OC(C(=O)c1ccccc1)c1ccccc1 (configuration not stated),·,·,-0.8%,-1.4%,15.8µM*
CCOc1ccc2c(c1)C(C)=CC(C)(C)N2,-9.6%,44.7µM*!,-7.1%[201 µM],-20.3%[201 µM],8.9%
O=C(NCCc1csc(-c2ccccc2)n1)c1c(F)cccc1Cl,-5.2%,-0.4%,-1.3%,4.4%,9.9%
COc1cccc(CS(=O)(=O)c2nnnn2-c2ccc(F)cc2Br)c1,·,0.7%,-1.4%,-2.7%,-0.4%
COc1ccc(-c2noc(-c3ccc(C)cc3Cl)n2)cc1OC,2.7%,-10.0%,0.126µM*[quencher],-7.3%,·
Cc1ccc2c(CC(=O)N(Cc3ccc(Cl)cc3)Cc3ccco3)coc2c1,-12.9%,6.5%,1.12µM*[quencher],-16.7%[53 µM],·
CC1=NN(c2ccccc2)C(=O)/C1=C\c1cc(C)n(-c2ccccc2)c1C,4.8%,7.0%,-4.0%,-1.9%,-10.7%
CC(=O)/C=C1\C(=O)N(C)c2ccccc21,?,25.1µM*,·,·,·
CCCCC(=Nc1ccc(N)cc1)C1=C(O)C(C(=O)OC)C(C)(C)CC1=O (configuration not stated),0.8%,?,?,?,25.1µM*
